This is part of a sample that, as a whole, favours compounds with a hit. Of some 83,000 tested, about 20% had one in any assay.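 Plates (96-well) were seeded with cells, treated with compound at one concentration, and incubated for 48 hours before percent growth was determined.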 Calls of active or inactive are those of the source. How the source made its calls: active means growth percent below 10; inactive means the rest.
Columns and labels:
Test in all cases: NCI-60 one-dose screen, 48 h (100 = growth as untreated, 0 = no growth, -100 = all killed)
Details in all cases: 10 µM unless noted
[1] = test system: DU-145 prostate
[2] = test system: K-562 leukemia
[3] = test system: MALME-3M melanoma
[4] = test system: MDA-MB-231 breast
[5] = test system: RXF 393 renal
[6] = test system: SF-268 CNS
[7] = test system: SF-295 CNS
[8] = test system: SF-539 CNS
[9] = test system: UACC-257 melanoma
[10] = test system: M14 melanoma
[11] = test system: HCT-15 colon
[12] = test system: HT29 colon
[13] = test system: SNB-75 CNS
[14] = test system: SNB-19 CNS
[15] = test system: U251 CNS
[16] = test system: PC-3 prostate
[17] = test system: UACC-62 melanoma
[18] = test system: LOX IMVI melanoma
[19] = test system: SK-MEL-28 melanoma
[20] = test system: SK-MEL-5 melanoma

Measured: growth

N#Cc1ccccc1C#Cc1ccccc1C#Cc1ccc(OCCCCCCOc2ccc(C#Cc3ccccc3C#Cc3ccccc3C#N)cc2)cc1
inactive: [1] 111% | [2] 96.7% | [3] 102% | [4] 88.5% | [5] 97.7% | [6] 115% | [7] 106% | [8] 97.6% | [9] 103% | [10] 85.8% | [11] 123% | [12] 111% | [13] 106% | [14] 108% | [15] 106% | [16] 99.5% | [17] 83.3% | [18] 98.4% | [19] 113%

N#Cc1ccc(-c2csc(Nc3ccc4nc5n(c(=O)c4c3)CCC5)n2)cc1
inactive: [1] 109% | [2] 96.8% | [3] 102% | [4] 104% | [5] 106% | [6] 106% | [7] 98.2% | [8] 101% | [9] 108% | [10] 103% | [11] 98.2% | [12] 105% | [14] 98.1% | [15] 96% | [16] 110% | [20] 97.4% | [17] 100% | [18] 101% | [19] 104%

Cc1ccc(NC(=O)c2sc3nc4c(cc3c2N)C(=O)CCC4)cc1
inactive: [1] 96.4% | [2] 53.1% | [3] 89.1% | [4] 78% | [5] 108% | [6] 110% | [7] 47.1% | [8] 93.5% | [9] 74% | [10] 85.3% | [11] 58.6% | [13] 86.3% | [14] 72.2% | [15] 86.6% | [16] 73.2% | [20] 53.2% | [17] 69.2% | [18] 93.1% | [19] 84.8%

Cc1csc(C#Cc2cncc(O)c2)n1
inactive: [1] 116% | [2] 127% | [3] 96.7% | [4] 107% | [5] 69.9% | [6] 131% | [7] 121% | [8] 108% | [9] 98.5% | [10] 111% | [11] 112% | [12] 110% | [13] 139% | [14] 112% | [15] 107% | [16] 106% | [17] 98.7% | [18] 116% | [19] 111%

N/C(=N\c1nc2ccccc2s1)NC(=O)Nc1ccccc1Cl
inactive: [1] 21.8% | [3] 63.3% | [4] 42.1% | [6] 60.9% | [9] 62.3% | [10] 13.4% | [11] 23.9% | [14] 37.4% | [15] 19.1% | [16] 27.8% | [20] 23.8% | [17] 26.7% | [18] 36.2% | [19] 46.8%
active: [2] 6.5% | [5] -13.9% | [7] 9.08% | [8] -14.2% | [12] 5.03%

CCOC(=O)/C=C1/SC(=Nc2ccc(C#N)cc2)N(Cc2ccco2)C1=O
inactive: [1] 39.2% | [3] 47.6% | [4] 57% | [6] 73.2% | [7] 88.8% | [8] 38.1% | [9] 54.9% | [10] 25.8% | [12] 35% | [13] 83.3% | [14] 67.1% | [15] 59.8% | [16] 20.2% | [17] 35.5% | [19] 38.5%
active: [2] 8.76% | [5] -23.9% | [11] -4.1% | [18] -73.2%

O=C(Nc1cccc(-n2cc(-c3ccncc3)c(-c3cc(O)cc(Cl)c3)n2)c1)Nc1ccc(Cl)c(Cl)c1
inactive: [6] 16.2% | [14] 30.8%
active: [1] -15.1% | [2] 1.06% | [3] -35.1% | [4] -38.1% | [5] -70.3% | [7] -50.5% | [8] -29% | [9] -70.7% | [10] -69.2% | [11] -25.3% | [13] 4.08% | [15] -56.5% | [16] -1.66% | [20] -53% | [17] -61.8% | [18] -84.7% | [19] -50.9%

N#Cc1c(-c2ccccc2)cc(-c2ccccc2)n(CCCCCCC(=O)O)c1=O
inactive: [1] 116% | [2] 94.3% | [3] 94.5% | [4] 94.8% | [5] 92.7% | [6] 97.8% | [7] 94.1% | [8] 97.4% | [9] 109% | [10] 101% | [11] 90.7% | [12] 97.4% | [14] 96.3% | [15] 98.1% | [16] 105% | [20] 99.8% | [17] 90.7% | [18] 89.2% | [19] 103%

c1ccc(COc2ccc(Nc3ncnc4c3cnn4-c3ccccc3)cc2)cc1
inactive: [1] 104% | [2] 90.3% | [3] 92.8% | [4] 101% | [5] 102% | [6] 108% | [7] 107% | [8] 99.6% | [9] 121% | [10] 101% | [11] 72.4% | [12] 116% | [13] 102% | [14] 96% | [15] 106% | [16] 88.5% | [17] 93.3% | [19] 96%

c1ccc(-c2nc(Nc3nccnn3)c3ccccc3n2)cc1
inactive: [1] 99.5% | [2] 91.1% | [3] 99.1% | [4] 91.8% | [5] 96.7% | [6] 98% | [7] 98% | [8] 99.1% | [9] 109% | [10] 99.3% | [11] 98.2% | [12] 98.8% | [14] 93.6% | [15] 92.9% | [16] 101% | [20] 99.1% | [17] 87.8% | [18] 96% | [19] 103%

N#Cc1c(-c2ccccc2)cc(-c2ccccc2)n(CC(=O)O)c1=O
inactive: [1] 87.5% | [2] 21.1% | [3] 56.2% | [4] 60.3% | [5] 62.3% | [6] 67.2% | [7] 36.8% | [8] 66.5% | [9] 64.4% | [10] 26.3% | [11] 32.6% | [12] 24.2% | [14] 58.3% | [15] 47.5% | [16] 70.4% | [20] 40.6% | [17] 28.6% | [18] 52.5% | [19] 60.6%

O=C(Nc1cccc(Cl)c1)Nc1cccc(Cl)c1
inactive: [1] 78.6% | [2] 19.6% | [3] 68.1% | [4] 85.3% | [5] 132% | [6] 88.6% | [7] 24.8% | [8] 91.4% | [9] 105% | [10] 75.7% | [11] 60.9% | [12] 82.1% | [13] 94.7% | [15] 63.5% | [16] 26.8% | [20] 79.2% | [17] 43.7% | [19] 95%

Cc1cc(C(=O)Nc2ccc3cc(CN4CCOCC4)ccc3n2)c(C)n1-c1ccccc1
inactive: [1] 70.2% | [2] 27% | [3] 11.4% | [4] 70.9% | [5] 96.3% | [6] 77% | [7] 11.7% | [8] 59.1% | [10] 13.5% | [11] 40.4% | [13] 15.5% | [14] 77% | [15] 46.3% | [18] 24.2% | [19] 27.9%
active: [9] -12.7% | [16] 4.55% | [20] -38.1% | [17] 7.01%

CN1CCN(c2nc3scc(-c4ccccc4)c3c(=O)[nH]2)CC1
inactive: [1] 103% | [2] 95.9% | [3] 86.4% | [4] 92% | [5] 96.5% | [6] 96.7% | [7] 96.6% | [8] 93.7% | [9] 108% | [10] 97.6% | [11] 104% | [12] 96.7% | [13] 88.4% | [14] 96.5% | [15] 99.4% | [16] 92.9% | [17] 94.2% | [19] 104%

COc1cc(/C=C/c2cc(/C=C/c3ccc(O)c(OC)c3)n(C(=O)Cc3ccccc3)n2)ccc1O
active: [2] 1.69% | [3] -0.485% | [5] -42.6% | [6] 9.64% | [7] 8.28% | [8] -23.1% | [9] -5.67% | [10] 0.243% | [11] 6.11% | [13] 0.658% | [14] 7.03% | [15] -2.58% | [16] 3.01% | [20] -31.8% | [17] 1.59% | [18] 5.18% | [19] -4.66%
inactive: [1] 17.3% | [4] 15.2%

CCN(CC)CCCCCCCNc1c2ccc(Cl)cc2nc2ccc(OC)cc12
active: [1] -28.6% | [2] -21.5% | [3] -20.6% | [4] -30% | [5] -70.8% | [6] -59.1% | [7] -51.6% | [8] -71.2% | [9] -84.3% | [10] -48.8% | [11] -5.62% | [13] -94.1% | [14] -10.1% | [15] -70.2% | [16] -56.1% | [20] -100% | [17] -55% | [18] -7.86% | [19] -77.4%

COc1ccc2c(c1)c(CC(=O)[Se]C)c(C)n2C(=O)c1ccc(Cl)cc1
inactive: [2] 29.8% | [4] 44.4% | [7] 12.7% | [11] 14.9% | [14] 24% | [15] 14.9% | [16] 24.2% | [17] 33.6%
active: [1] -7.9% | [3] -41.9% | [5] 4.4% | [6] -26.5% | [8] -17.4% | [9] 3.77% | [10] -13.9% | [12] 2.05% | [20] -63.9% | [18] -69.5% | [19] -7.85%
